# Measurements reported in the supplement of paper PMC10849652.
# The full data set covers some 8,800 targets. This sample favours those with a hit. About 0.5% of all pairs of compound and target were hits. Values without a mark were called inactive.
# Assays:
# Assay in all cases: log2 fold change, soluble protein after heating vs DMSO (PISA); higher = thermal stabilisation; K562 lysate, 10 uM; active = over 0.2 and 3.5 SD of the protein, either way, in both replicates (recomputed)
# [1] = compound: C=CC(=O)N1CCC[C@@H](n2nc(-c3ccc(Oc4ccccc4)cc3)c3c(N)ncnc32)C1 [ibrutinib]
# Procedure, shortened: (§1)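 Pellets of K562 cells were dounce-homogenised in PBS pH 7.4 with 1 mM MgCl2, and the crude extract was held at 1 mg/mL protein for a 30 min treatment with 10 μM compound. Aliquots were heated for 3 min over 48°C-58°C and pooled before NP-40 was added to 0.5% at 4°C. The supernatant from 21,000xg for 90 min was quantified by TMTpro 16plex LC-MS/MS with channel sums equalised. Values are reported from duplicates as log-two fold change in thermal stability relative to solvent controls.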
# [2] = compound: CC(=O)c1cnc2ccc(-c3cc(Cl)c(O)c(Cl)c3)nc2c1N[C@H]1CC[C@H](CN(C)C)CC1
# Procedure, shortened: as §1
# [3] = compound: CC(C)(C)Cn1c(N)nc2ccc(-c3[nH]c(C(C)(C)C)nc3-c3ccc(F)cc3)nc21 [ralimetinib]
# Procedure, shortened: as §1
# [4] = compound: CC(C)(O)CC(=O)NCCn1ccc2ncnc(Nc3ccc(Oc4cccc(C(F)(F)F)c4)c(Cl)c3)c21
# Procedure, shortened: as §1
# [5] = compound: CC(C)C1=C2N=C(C=C(N2N=C1)NCC3=CC=CC=C3)NCCCCCCN
# Procedure, shortened: as §1
# [6] = compound: CC1=C(C(CC(=O)N1)C2=CC=C(C=C2)C(F)(F)F)C(=O)NC3=C(C=C4C(=C3)C=NN4)F
# Procedure, shortened: as §1
# [7] = compound: CC1=C(C2=C(C=C1)C(=O)C3=CC=CC=C3N2CCCN)C
# Procedure, shortened: as §1
# [8] = compound: CC1=C(C=C(C=C1)NC(=O)C2=CC(=CC=C2)C(C)(C)C#N)NC3=CC4=C(C=C3)N=CN(C4=O)C
# Procedure, shortened: as §1
# [9] = compound: CC1=C(C=C(C=C1)NC(=O)C2=CC(=CC=C2)N(C)C)NC(=O)C3=CC=C(C=C3)O
# Procedure, shortened: as §1
# [10] = compound: CC1=CC=C(C=C1)SC2=C3C=C(SC3=CN=C2)C(=O)N
# Procedure, shortened: as §1
# UniProt P30307, sequence (P30307 whole entry, looked up): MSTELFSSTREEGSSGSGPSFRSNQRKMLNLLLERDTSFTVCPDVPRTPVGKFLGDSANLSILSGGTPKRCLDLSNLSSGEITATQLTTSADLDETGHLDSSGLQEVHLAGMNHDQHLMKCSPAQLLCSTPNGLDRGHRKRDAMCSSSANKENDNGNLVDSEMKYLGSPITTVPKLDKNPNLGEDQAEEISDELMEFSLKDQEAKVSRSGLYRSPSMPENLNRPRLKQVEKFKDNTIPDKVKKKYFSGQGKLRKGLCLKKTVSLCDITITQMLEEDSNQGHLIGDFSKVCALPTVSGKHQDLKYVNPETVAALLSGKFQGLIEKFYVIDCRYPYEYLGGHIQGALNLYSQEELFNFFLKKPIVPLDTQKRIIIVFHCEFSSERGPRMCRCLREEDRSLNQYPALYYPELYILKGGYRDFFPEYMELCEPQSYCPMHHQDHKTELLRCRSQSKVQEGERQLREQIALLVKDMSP
# UniProt Q8TAP6, sequence (Q8TAP6 whole entry, looked up): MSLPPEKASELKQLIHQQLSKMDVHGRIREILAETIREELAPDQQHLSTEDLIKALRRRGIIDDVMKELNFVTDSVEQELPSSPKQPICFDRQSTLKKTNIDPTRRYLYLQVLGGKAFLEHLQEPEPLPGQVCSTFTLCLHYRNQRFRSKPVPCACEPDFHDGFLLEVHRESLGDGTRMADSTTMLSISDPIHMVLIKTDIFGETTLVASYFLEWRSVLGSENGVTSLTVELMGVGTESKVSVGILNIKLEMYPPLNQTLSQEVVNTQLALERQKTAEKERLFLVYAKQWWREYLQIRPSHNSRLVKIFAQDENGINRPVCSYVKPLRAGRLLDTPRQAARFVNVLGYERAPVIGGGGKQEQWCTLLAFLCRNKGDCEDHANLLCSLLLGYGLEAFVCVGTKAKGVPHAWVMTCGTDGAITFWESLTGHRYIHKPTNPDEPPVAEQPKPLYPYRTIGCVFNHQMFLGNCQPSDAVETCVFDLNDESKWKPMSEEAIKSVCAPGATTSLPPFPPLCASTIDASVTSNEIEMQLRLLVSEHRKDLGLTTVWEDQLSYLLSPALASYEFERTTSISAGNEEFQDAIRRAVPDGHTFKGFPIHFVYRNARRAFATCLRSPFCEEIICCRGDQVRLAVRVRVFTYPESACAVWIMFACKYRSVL
# UniProt O75081, sequence (O75081 whole entry, looked up): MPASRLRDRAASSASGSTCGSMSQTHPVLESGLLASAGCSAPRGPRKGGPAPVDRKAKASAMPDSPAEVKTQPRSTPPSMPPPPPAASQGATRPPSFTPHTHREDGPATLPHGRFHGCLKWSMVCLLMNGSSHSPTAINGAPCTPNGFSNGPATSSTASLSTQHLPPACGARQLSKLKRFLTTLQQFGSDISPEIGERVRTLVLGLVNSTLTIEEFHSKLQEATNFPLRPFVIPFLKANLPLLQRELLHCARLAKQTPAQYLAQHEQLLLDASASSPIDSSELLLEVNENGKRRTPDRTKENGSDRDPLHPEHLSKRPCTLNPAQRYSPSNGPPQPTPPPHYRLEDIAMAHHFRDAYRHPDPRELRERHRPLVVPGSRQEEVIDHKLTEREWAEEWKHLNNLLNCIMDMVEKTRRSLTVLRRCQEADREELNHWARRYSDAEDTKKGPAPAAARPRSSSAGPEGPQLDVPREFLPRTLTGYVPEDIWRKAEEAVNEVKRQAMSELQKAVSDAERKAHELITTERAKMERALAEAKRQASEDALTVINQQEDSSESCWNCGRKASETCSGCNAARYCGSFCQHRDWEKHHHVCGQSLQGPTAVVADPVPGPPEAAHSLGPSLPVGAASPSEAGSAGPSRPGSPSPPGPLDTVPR
# UniProt O75143, sequence (O75143 whole entry, looked up): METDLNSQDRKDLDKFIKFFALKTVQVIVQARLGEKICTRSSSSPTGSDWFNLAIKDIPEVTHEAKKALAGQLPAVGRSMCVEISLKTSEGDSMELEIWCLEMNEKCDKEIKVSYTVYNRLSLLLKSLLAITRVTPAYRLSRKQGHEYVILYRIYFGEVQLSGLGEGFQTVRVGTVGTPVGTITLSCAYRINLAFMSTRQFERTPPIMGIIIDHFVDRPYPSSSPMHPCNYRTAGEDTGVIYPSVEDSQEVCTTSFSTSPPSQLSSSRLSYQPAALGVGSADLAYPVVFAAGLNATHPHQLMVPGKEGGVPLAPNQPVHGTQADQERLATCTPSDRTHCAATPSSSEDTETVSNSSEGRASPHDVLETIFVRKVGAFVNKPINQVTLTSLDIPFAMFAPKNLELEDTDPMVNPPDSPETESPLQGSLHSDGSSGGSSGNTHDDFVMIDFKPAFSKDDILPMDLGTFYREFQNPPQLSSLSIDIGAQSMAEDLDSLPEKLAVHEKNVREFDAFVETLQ
# UniProt P18859, sequence (P18859 whole entry, looked up): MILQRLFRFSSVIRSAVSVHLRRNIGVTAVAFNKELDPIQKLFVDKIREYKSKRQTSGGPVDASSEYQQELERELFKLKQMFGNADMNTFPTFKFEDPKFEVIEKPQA
# UniProt P55211, sequence (P55211 whole entry, looked up): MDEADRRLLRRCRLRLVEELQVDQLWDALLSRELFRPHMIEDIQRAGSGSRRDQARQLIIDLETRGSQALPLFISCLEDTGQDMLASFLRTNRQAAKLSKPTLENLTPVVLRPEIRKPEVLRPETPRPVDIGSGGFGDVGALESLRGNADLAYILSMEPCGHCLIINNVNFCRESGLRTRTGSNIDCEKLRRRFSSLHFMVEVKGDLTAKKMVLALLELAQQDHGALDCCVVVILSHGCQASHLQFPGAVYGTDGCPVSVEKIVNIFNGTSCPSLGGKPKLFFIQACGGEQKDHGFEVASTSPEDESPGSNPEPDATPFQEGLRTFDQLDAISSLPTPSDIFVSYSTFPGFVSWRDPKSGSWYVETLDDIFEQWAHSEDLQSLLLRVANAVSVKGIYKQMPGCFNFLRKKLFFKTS
# UniProt P23634, sequence (P23634 whole entry, looked up): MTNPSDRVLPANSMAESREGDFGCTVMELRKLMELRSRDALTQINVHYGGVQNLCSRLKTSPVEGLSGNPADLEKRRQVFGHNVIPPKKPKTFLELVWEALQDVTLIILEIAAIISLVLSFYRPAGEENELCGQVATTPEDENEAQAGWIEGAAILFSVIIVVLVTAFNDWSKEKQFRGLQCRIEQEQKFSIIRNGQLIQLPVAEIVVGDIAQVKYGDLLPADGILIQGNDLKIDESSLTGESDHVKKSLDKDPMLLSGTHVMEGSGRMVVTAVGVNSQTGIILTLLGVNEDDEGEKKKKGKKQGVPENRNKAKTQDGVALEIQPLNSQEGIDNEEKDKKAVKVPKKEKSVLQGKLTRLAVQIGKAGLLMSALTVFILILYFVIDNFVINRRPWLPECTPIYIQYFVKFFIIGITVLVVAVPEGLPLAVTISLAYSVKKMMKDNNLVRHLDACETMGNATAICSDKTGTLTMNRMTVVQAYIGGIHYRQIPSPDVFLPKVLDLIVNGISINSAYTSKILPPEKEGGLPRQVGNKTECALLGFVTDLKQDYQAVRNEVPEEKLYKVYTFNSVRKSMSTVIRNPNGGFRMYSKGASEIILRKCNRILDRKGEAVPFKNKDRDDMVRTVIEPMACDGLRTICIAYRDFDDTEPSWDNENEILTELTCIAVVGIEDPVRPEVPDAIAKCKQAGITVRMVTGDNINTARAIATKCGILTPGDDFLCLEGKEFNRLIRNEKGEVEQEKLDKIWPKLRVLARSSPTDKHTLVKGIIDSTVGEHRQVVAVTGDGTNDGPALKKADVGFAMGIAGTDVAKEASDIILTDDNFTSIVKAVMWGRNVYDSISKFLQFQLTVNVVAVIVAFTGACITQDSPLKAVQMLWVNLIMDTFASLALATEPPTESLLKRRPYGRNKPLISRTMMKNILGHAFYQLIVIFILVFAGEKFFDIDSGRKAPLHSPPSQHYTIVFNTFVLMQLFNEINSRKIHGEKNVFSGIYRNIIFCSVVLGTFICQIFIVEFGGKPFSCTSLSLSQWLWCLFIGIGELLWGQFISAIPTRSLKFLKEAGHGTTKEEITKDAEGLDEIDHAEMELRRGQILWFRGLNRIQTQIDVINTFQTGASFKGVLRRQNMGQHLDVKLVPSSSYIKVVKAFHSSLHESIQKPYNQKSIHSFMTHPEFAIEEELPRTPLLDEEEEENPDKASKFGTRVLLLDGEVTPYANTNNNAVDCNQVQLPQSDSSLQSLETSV
# UniProt P56945, sequence (P56945 whole entry, looked up): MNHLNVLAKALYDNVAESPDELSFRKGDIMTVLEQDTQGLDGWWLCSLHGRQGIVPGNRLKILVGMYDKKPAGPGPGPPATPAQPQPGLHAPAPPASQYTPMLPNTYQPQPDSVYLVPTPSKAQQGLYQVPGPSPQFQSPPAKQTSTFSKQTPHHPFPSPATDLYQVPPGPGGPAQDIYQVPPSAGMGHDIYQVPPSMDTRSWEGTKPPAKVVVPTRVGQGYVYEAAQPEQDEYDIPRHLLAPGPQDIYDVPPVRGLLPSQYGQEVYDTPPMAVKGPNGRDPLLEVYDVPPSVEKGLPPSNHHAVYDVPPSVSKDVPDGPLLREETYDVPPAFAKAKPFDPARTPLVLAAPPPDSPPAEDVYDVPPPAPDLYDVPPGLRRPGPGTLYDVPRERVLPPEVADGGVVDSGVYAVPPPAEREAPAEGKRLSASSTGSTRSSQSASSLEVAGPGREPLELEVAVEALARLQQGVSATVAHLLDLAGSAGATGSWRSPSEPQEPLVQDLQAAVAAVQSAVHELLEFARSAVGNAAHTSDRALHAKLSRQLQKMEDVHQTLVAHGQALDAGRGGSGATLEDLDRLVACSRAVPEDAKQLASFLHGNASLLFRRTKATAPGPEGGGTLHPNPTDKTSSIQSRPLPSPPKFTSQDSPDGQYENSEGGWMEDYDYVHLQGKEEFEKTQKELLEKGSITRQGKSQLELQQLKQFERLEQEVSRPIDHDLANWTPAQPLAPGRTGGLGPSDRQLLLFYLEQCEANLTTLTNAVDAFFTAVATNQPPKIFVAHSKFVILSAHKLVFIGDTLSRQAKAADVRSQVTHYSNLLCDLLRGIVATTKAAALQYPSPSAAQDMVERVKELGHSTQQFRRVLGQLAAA
# UniProt Q8TCD1, sequence (Q8TCD1 whole entry, looked up): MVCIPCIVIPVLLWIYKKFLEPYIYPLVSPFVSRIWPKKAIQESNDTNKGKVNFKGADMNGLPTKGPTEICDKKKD
Target,log2 fold change [1],log2 fold change [2],log2 fold change [3],log2 fold change [4],log2 fold change [5],log2 fold change [6],log2 fold change [7],log2 fold change [8],log2 fold change [9],log2 fold change [10]
ATP2B4 (UniProt P23634),0.06,-0.026,-0.056,-0.029,-0.018,0.033,-0.034,0.089,0.051,-0.003
BLM (UniProt P54132),0.128,0.026,-0.015,0.031,-0.005,-0.019,0.03,-0.058,0.019,0.036
CBR1 (UniProt P16152),0.04,-0.017,0.009,0.006,0.001,-0.032,0.045,-0.015,0.02,-0.003
CDC42EP4 (UniProt Q9H3Q1),0.07,-0.014,0.034,-0.006,0.01,0.024,0.026,0.155,-0.018,-0.035
CDK11B (UniProt P21127),-0.008,0.438 (active),0.028,0.034,0.01,-0.027,-0.011,0,0.01,0.003
CASP9 (UniProt P55211),-0.039,-0.06,0.04,-0.06,-0.017,0.01,-0.003,-0.01,0.011,-0.012
CDC25C (UniProt P30307),0.006,0.01,0.013,0.091,-0.027,0.026,0.059,-0.022,-0.004,-0.019
ATG4A (UniProt Q8WYN0),0.032,-0.006,0.011,-0.051,-0.055,-0.006,-0.004,0.053,0.021,-0.014
CCDC22 (UniProt O60826),0.006,0.033,-0.005,-0.045,-0.009,0.005,0.001,-0.01,0.025,-0.027
C12orf45 (UniProt Q8N5I9),0.027,0.003,0.005,0.014,0.033,-0.021,-0.02,-0.018,0.02,-0.043
BCKDK (UniProt O14874),0.048,0.049,0.137,-0.017,-0.001,-0.048,0.004,-0.088,0.067,0.059
BNIP3 (UniProt Q12983),0.04,0.048,0.032,0.01,-0.002,-0.068,-0.002,0.045,-0.047,0.003
CAMK1 (UniProt Q14012),0.017,0.009,0.004,-0.144,-0.017,-0.034,-0.003,0.016,-0.027,0.008
CHCHD1 (UniProt Q96BP2),-0.004,0.021,0.047,-0.101,-0.059,0,-0.081,-0.014,-0.032,-0.055
ATR (UniProt Q13535),0.06,0.319,0,-0.037,0.016,-0.015,-0.031,0.032,0.039,-0.053
ATP13A1 (UniProt Q9HD20),-0.021,0.048,0.029,-0.104,0.036,0.005,-0.089,-0.108,0.062,0.007
C18orf32 (UniProt Q8TCD1),0.069,-0.014,0.053,-0.048,-0.069,-0.078,-0.021,0.074,-0.056,0.032
ATAD3B (UniProt Q5T9A4),-0.054,0.018,-0.027,-0.069,-0.012,-0.026,-0.028,-0.03,0.045,0.015
ATG13 isoform 2 (UniProt O75143),0.01,0.011,-0.003,-0.018,0.004,0,-0.006,0.048,-0.024,0.016
CAMKK1 isoform 2 (UniProt Q8N5S9),0.027,0.189,0.063,-0.153,-0.059,-0.008,-0.055,0.014,0.004,0.138
ATP5PF isoform 2 (UniProt P18859),0.069,-0.055,-0.003,0.063,-0.053,-0.032,-0.055,0.026,0.05,0.083
BCAR1 isoform 6 (UniProt P56945),0.024,0.02,-0.009,0,0.01,0.03,-0.056,-0.014,0.006,-0.033
CEP76 (UniProt Q8TAP6),-0.004,0.081,0.019,0.003,-0.002,-0.019,-0.063,0.051,0,-0.005
ATRIP (UniProt Q8WXE1),0.019,0.129,-0.007,-0.014,-0.048,0.063,0.005,-0.008,-0.008,-0.019
CCNH (UniProt P51946),0.018,-0.149,-0.001,-0.064,-0.058,-0.044,-0.025,-0.044,0.018,-0.016
CCNB1 (UniProt P14635),-0.01,0.503 (active),0.009,-0.045,-0.012,-0.005,0.003,0.044,-0.002,0
CBFA2T3 (UniProt O75081),0.005,0.016,0.019,-0.005,-0.013,-0.001,0.003,-0.016,0.022,-0.005
